Source: PubChem BioAssay (National Center for Advancing Translational Sciences (NCATS))
Pf growth 96h – inhibits malaria parasite growth, 96 h | Potency, µM (titrated, usually from 28.7 µM), without a hit: top-dose activity change, negative = inhibition, usual class: inhibitors | P. falciparum luciferase reporter growth, 96 h | 320,000 compounds, 6.9% hits; further: potency means the concentration at half of the fitted maximal effect; on the % scale 0 is the no-effect control and ±100 the full control effect
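Readout is luminescence from an integrated firefly luciferase in P. falciparum. Red cells, 2% hematocrit and 0.05% parasitemia final, were cultured with compound through two parasite generations (96 hours) at 37 C, 5% CO2.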
Cycloheximide cs – affects cycloheximide protein synthesis inhibition readout, counter-screen | cell reporter, cycloheximide protein synthesis inhibition counterscreen | 300,000 compounds, 12% hits | max response, %; in the data active means max response mostly above about 13%, no sharp cut-off; inactive means mostly below about 14%; further: read at 38.3 µM for the half of the compounds with a filed dose; 0% is about no effect
Pf growth 48h – inhibits P. falciparum growth in the first generation, 48 h | P. falciparum luciferase growth in erythrocytes, 48 h | Potency, µM (doses to about 28.7 µM), for inactives: top-dose activity change, negative = inhibition, most hits filed as inhibitors | 310,000 compounds, 5.9% hits; further: potency means the concentration at half of the fitted maximal effect; on the % scale 0 is the no-effect control and ±100 the full control effect
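Growth was read as firefly luciferase luminescence after a 48 h, 37 C, 5% CO2 exposure of compounds to reporter-bearing P. falciparum cultures (0.1% parasitemia, 2% hematocrit final) in Albumax-supplemented RPMI 1640.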
HCMV inh – human cytomegalovirus inhibition | HFF cells, HCMV-luciferase reporter, 72 h; active compounds read low | 410,000 compounds, 4.5% hits | activity change, negative = inhibition, % at 57.5 µM; in the data active means activity change below about -60%; inconclusive means no clear call, values can overlap the other calls; inactive means above about -39%; further: on the % scale 0 is the no-effect control and ±100 the full control effect
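Two compound doses tested in HFFs infected with HCMV-luciferase, MOI 1 PFU/cell, 72 h at 37C. Lysate luminescence read with OneGlo; data normalized against buffer-only and 10uM Salinomycin inhibitor controls.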
Shiga inhibitor – blocks Shiga toxin action in Vero cells | inhibition, % at 38.7 µM | 290,000 compounds, 9.2% hits | Vero cells, Shiga toxin protein synthesis inhibition reporter; in the data active means inhibition mostly above about 28%, no sharp cut-off; inactive means mostly below about 43%; further: 0% is about no effect
HCV inhibitor – HCV inhibition. Huh7.5.1 HCVcc-Cre infection, luciferase reporter, 44 h. Potency, µM (highest dose often 41.8 µM), inactives show at the highest dose activity change, negative = inhibition, actives largely listed as inhibitors. 340,000 compounds, 3.4% hits. AID 651820; further: potency means the concentration at half of the fitted maximal effect; on the % scale 0 is the no-effect control and ±100 the full control effect
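Cells seeded at 1,000/well and cultured 4 h, then compounds added followed by HCVcc-Cre virus (~0.5 moi). After 44 h further culture, luciferase substrate was added, plates held 15 min at room temperature, and luminescence read for 15 sec.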
* marks the source's active call; other numbers are inactive results. A selection: hits, their analogues and other compounds. The true share with any hit is near 21%. Unless noted, the call rests on the fitted dose curve; in most records, active means well fitted inhibition curve with a large enough effect; inconclusive means small, poorly fitted or top-dose-only effect, or another doubt; inactive means no such curve, though single readings can be large or run the other way.

What do the screens show for `CCn1c(=O)c2c(nc3n2CCN3c2ccccc2)n(C)c1=O`?
Pf growth 96h: inconclusive; Cycloheximide cs: 14; Pf growth 48h: 15%; HCMV inh: -75*; Shiga inhibitor: 11; HCV inhibitor: inconclusive

What do the screens show for `COc1ccc(S(=O)(=O)N2CCOCC2)cc1Cl`?
Pf growth 96h: inconclusive; Cycloheximide cs: -3; HCMV inh: -6; Shiga inhibitor: -6; HCV inhibitor: 25%

Results for COc1cccc(NS(=O)(=O)c2ccc3c(c2)CCCN3C(C)=O)c1 ?
Pf growth 96h: -28%; Cycloheximide cs: -3; HCMV inh: -60*; Shiga inhibitor: 3; HCV inhibitor: -11%

What do the screens show for `CCn1c2ccccc2c2cc(NC(=O)C(=O)N3CCOCC3)ccc21`?
Pf growth 96h: inconclusive; Cycloheximide cs: 35*; Pf growth 48h: 19%; HCMV inh: 48; Shiga inhibitor: 86*; HCV inhibitor: 11µM*

How did CCc1ccccc1NC(c1nnc(-c2cccc(F)c2)o1)c1ccc(F)cc1Cl (stereo not drawn) do in these assays?
HCMV inh: -14

How did CC(=O)c1ccc(N/N=C2/CCCNC2=O)cc1 do in these assays?
Pf growth 96h: -10%; Cycloheximide cs: 22*; Pf growth 48h: inconclusive; HCMV inh: 96; Shiga inhibitor: 45; HCV inhibitor: 11%

How did COc1ccc(-c2nnc(SCC(=O)N3CCCCC3)o2)c(OC)c1 do in these assays?
Pf growth 96h: inconclusive; Cycloheximide cs: 30*; Pf growth 48h: 12%; HCMV inh: -14; Shiga inhibitor: 25; HCV inhibitor: -23%

Results for CCc1cc2c(SCC(=O)NC3CC3)ncnc2s1 ?
HCMV inh: inconclusive; HCV inhibitor: 17%

How did CCOc1ccc2nc(SCC(=O)N(CC(C)C)c3c(N)n(Cc4ccccc4)c(=O)[nH]c3=O)[nH]c2c1 do in these assays?
Pf growth 96h: 12µM*; Pf growth 48h: inconclusive; HCMV inh: -21; HCV inhibitor: inconclusive

Results for CCOC(=O)/C(C#N)=C/c1cn(CCOc2ccccc2)c2ccccc12 ?
Pf growth 96h: 9.3µM*; Cycloheximide cs: 0; Pf growth 48h: 14%; HCMV inh: -25; Shiga inhibitor: -7; HCV inhibitor: inconclusive

How did COc1cc(OC)cc(C(=O)NC(=S)Nc2ccc3c4c(cccc24)CC3)c1 do in these assays?
Pf growth 96h: 0%; Cycloheximide cs: 14; Pf growth 48h: -3%; HCMV inh: -30; Shiga inhibitor: 8; HCV inhibitor: -19%

How did CCOC(=O)c1cc(S(=O)(=O)N2CCN(c3cccc(OC)c3)CC2)[nH]n1 do in these assays?
HCMV inh: -10

What do the screens show for `COCCOC(=O)c1[nH]c2c(c1C)C(=O)CC(c1ccc(F)cc1)C2` (stereo not drawn)?
Pf growth 96h: inconclusive; Cycloheximide cs: -8; HCMV inh: 26; Shiga inhibitor: 25; HCV inhibitor: inconclusive

How did COc1ccc(F)cc1S(=O)(=O)Nc1ccc2c(c1)CCCN2C(=O)c1cccs1 do in these assays?
HCMV inh: -75*

How did O=C(Nc1cccc(S(=O)(=O)N2CCCC2)c1)c1cc(S(=O)(=O)N2CCOCC2)ccc1F do in these assays?
Pf growth 96h: inconclusive; Pf growth 48h: 9.3µM*; HCMV inh: -38; HCV inhibitor: -24%

Results for O=C(COc1ccccc1F)Nc1ccc2nc(SCC(=O)N3CCOCC3)sc2c1 ?
HCMV inh: -68*

What do the screens show for `Cc1ccc(C(=O)NCC(c2ccc3c(c2)OCO3)N2CCN(c3ccc(F)cc3)CC2)cc1` (stereo not drawn)?
HCMV inh: 12

What do the screens show for `CCCCOc1cc(C(=O)OCCN(CC)CC)ccc1N`?
Pf growth 96h: 66%; Pf growth 48h: -19%; HCMV inh: inconclusive; HCV inhibitor: inconclusive

What do the screens show for `O=C(Nc1ccc(Br)cc1)c1cnccn1`?
Pf growth 96h: 140%; Cycloheximide cs: 32*; Pf growth 48h: 145%; HCMV inh: 31; Shiga inhibitor: 117; HCV inhibitor: 5%

What do the screens show for `O=C(N/N=C/c1ccccc1O)C(=O)Nc1ccccn1`?
Pf growth 96h: inconclusive; Cycloheximide cs: 24*; Pf growth 48h: inconclusive; HCMV inh: 16; Shiga inhibitor: 77*; HCV inhibitor: -1%

What do the screens show for `O=C(Nc1ccccc1)N1c2ccccc2SC1c1ccco1` (stereo not drawn)?
HCMV inh: 0

Results for O=C(CSc1oc(-c2ccco2)nc1S(=O)(=O)c1ccc(Cl)cc1)c1ccc(Cl)cc1 ?
HCMV inh: -10

Results for Cc1csc(NC(=O)C2CCN(S(=O)(=O)c3cccs3)CC2)n1 ?
Pf growth 96h: 55%; Cycloheximide cs: 8; Pf growth 48h: -2%; HCMV inh: inconclusive; Shiga inhibitor: -8; HCV inhibitor: inconclusive

How did COc1ccccc1-c1cc(C(=O)NCc2ccco2)no1 do in these assays?
Cycloheximide cs: 37*; Pf growth 48h: 31%; HCMV inh: 96; Shiga inhibitor: 30; HCV inhibitor: inconclusive

What do the screens show for `O=C(/C=C/c1ccccc1Cl)Nc1nc(-c2cccs2)ns1`?
HCMV inh: 58

How did COc1ccc(/C(N)=N/OC(=O)Cc2ccc(C)cc2)cc1 do in these assays?
Pf growth 96h: -9%; Cycloheximide cs: 30*; Pf growth 48h: 54%; HCMV inh: -31; Shiga inhibitor: 50*; HCV inhibitor: 1%

Results for CC(C)CCn1c(=O)c2sccc2n2c(CCCC(=O)N3CCN(c4ccccn4)CC3)nnc12 ?
Pf growth 96h: inconclusive; Cycloheximide cs: -1; Pf growth 48h: inconclusive; HCMV inh: -9; Shiga inhibitor: -11; HCV inhibitor: -23%

How did COc1ccc(NC(=O)c2ccc(COc3ccccc3OC)o2)cc1OC do in these assays?
Pf growth 96h: -4%; Cycloheximide cs: 3; Pf growth 48h: 3%; HCMV inh: -8; Shiga inhibitor: 6; HCV inhibitor: -29%

What do the screens show for `Cc1cccn2c(=O)cc(CSc3nnc(NC(=O)c4ccc(F)cc4)s3)nc12`?
HCMV inh: -11

How did O=c1c2ccccc2nc2sc3ccccc3n12 do in these assays?
Pf growth 96h: 31%; Cycloheximide cs: 20*; Pf growth 48h: 102%; HCMV inh: 60; Shiga inhibitor: 97*; HCV inhibitor: inconclusive

Results for CCN(CC)C(=O)CSc1nc(N)c(C(=O)Nc2ccc(OC)cc2)s1 ?
Pf growth 96h: 0%; Cycloheximide cs: 12; Pf growth 48h: 13%; HCMV inh: inconclusive; Shiga inhibitor: -7; HCV inhibitor: 0%
